Experimental data taken from PubChem BioAssay AID1159580 (chemical genetic matrix, 2015).
Where “and” joins values, the source holds several entries; their conditions need not be identical. Equal values may be shown once. In all, about 5,500 compounds went through this assay and about 2,000 (36%) were called active. Not shown: some 18% with an inconclusive outcome. Rule as the data show it: active = normalized growth mostly below about 0.91 (no sharp cut-off); inconclusive = no clear call, values can overlap the other calls; inactive = mostly above about 0.92. The list shows a part of the results.

Experiment: chemical genetic growth profiling, strain panel (AID 1159580);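 also: tested at 20 µM; growth read once vehicle control cultures reached saturation at 30 °C; 1 = growth at the plate median or of vehicle wells; lower values mean less growth of the strain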
Conditions: growth OD

Measured: normalized growth

CCCCNc1cc(C(=O)O)cc(S(N)(=O)=O)c1Oc1ccccc1
inactive: S. cerevisiae deletion strains, locus YKL009W, strain mrt4, active compounds read low 0.979 | S. cerevisiae deletion strains, locus YKL068W, active compounds read low 0.986 | S. cerevisiae deletion strains, locus YKL085W, strain MDH1 (second series), active compounds read low 0.989 | S. cerevisiae deletion strains, locus YKL085W, strain MDH1, active compounds read low 0.989 | S. cerevisiae deletion strains, locus YKL160W, strain elf1, active compounds read low 0.995 | S. cerevisiae deletion strains, locus YKL190W, strain CNB1, active compounds read low 0.994 | S. cerevisiae deletion strains, locus YKR001C, strain vps1, active compounds read low 0.983 | S. cerevisiae deletion strains, locus YKR026C, strain gcn3, active compounds read low 1.01 | S. cerevisiae deletion strains, locus YKR091W, strain srl3, active compounds read low 1 | S. cerevisiae deletion strains, locus YLL001W, strain dnm1, active compounds read low 1 | S. cerevisiae deletion strains, locus YLL026W, active compounds read low 0.992 | S. cerevisiae deletion strains, locus YLL041C, strain sdh2, active compounds read low 0.991 | S. cerevisiae deletion strains, locus YLR027C, strain aat2, active compounds read low 1.01 | S. cerevisiae deletion strains, locus YLR039C, strain RIC1, active compounds read low 1.01 | S. cerevisiae deletion strains, locus YLR058C, strain SHM2, active compounds read low 0.988 | S. cerevisiae deletion strains, locus YLR102C, strain apc9, active compounds read low 0.984 | S. cerevisiae deletion strains, locus YLR113W, strain HOG1, active compounds read low 1.04 | S. cerevisiae deletion strains, locus YLR221C, strain rsa3, active compounds read low 1 | S. cerevisiae deletion strains, locus YLR258W, strain gsy2, active compounds read low 0.995 | S. cerevisiae deletion strains, locus YLR262C, strain YPT6 (second series), active compounds read low 1.02 | S. cerevisiae deletion strains, locus YLR262C, strain YPT6, active compounds read low 1.02 | S. cerevisiae deletion strains, locus YLR268W, strain sec22, active compounds read low 0.965 | S. cerevisiae deletion strains, locus YLR320W, strain mms22, active compounds read low 0.976 | S. cerevisiae deletion strains, locus YLR330W, strain CHS5, active compounds read low 0.995 | S. cerevisiae deletion strains, locus YLR342W, strain FKS1 (second series), active compounds read low 0.975 | S. cerevisiae deletion strains, locus YLR342W, strain FKS1, active compounds read low 0.976 | S. cerevisiae deletion strains, locus YLR357W, strain rsc2, active compounds read low 0.977 | S. cerevisiae deletion strains, locus YLR370C, strain arc18, active compounds read low 1.01 | S. cerevisiae deletion strains, locus YLR371W, strain rom2, active compounds read low 0.984 | S. cerevisiae deletion strains, locus YLR384C, strain iki3, active compounds read low 1.02 | S. cerevisiae deletion strains, locus YLR418C, strain cdc73, active compounds read low 0.959 | S. cerevisiae deletion strains, locus YML016C, strain PPZ1, active compounds read low 0.991 | S. cerevisiae deletion strains, locus YML032C, strain rad52, active compounds read low 0.99 | S. cerevisiae deletion strains, locus YML120C, strain ndi1, active compounds read low 0.994 | S. cerevisiae deletion strains, locus YML124C, strain tub3, active compounds read low 0.974 | S. cerevisiae deletion strains, locus YMR058W, strain fet3, active compounds read low 1.06 | S. cerevisiae deletion strains, locus YMR078C, strain ctf18, active compounds read low 0.978 | S. cerevisiae deletion strains, locus YMR125W, strain sto1, active compounds read low 1.01 | S. cerevisiae deletion strains, locus YMR129W, active compounds read low 1.02 | S. cerevisiae deletion strains, locus YMR205C, strain PFK2, active compounds read low 0.989 | S. cerevisiae deletion strains, locus YMR223W, strain ubp8, active compounds read low 0.972 | S. cerevisiae deletion strains, locus YMR231W, strain pep5, active compounds read low 1.01 | S. cerevisiae deletion strains, locus YMR263W, strain SAP30, active compounds read low 0.997 | S. cerevisiae deletion strains, locus YMR307W, strain GAS1, active compounds read low 0.957 | S. cerevisiae deletion strains, locus YNL067W, strain RPL9B, active compounds read low 1.02 | S. cerevisiae deletion strains, locus YNL071W, strain lat1, active compounds read low 1.02 | S. cerevisiae deletion strains, locus YNL128W, strain TEP1, active compounds read low 0.981 | S. cerevisiae deletion strains, locus YNL153C, strain GIM3, active compounds read low 1.05 and 1.02 | S. cerevisiae deletion strains, locus YNL175C, strain NOP13, active compounds read low 1 | S. cerevisiae deletion strains, locus YNL183C, strain NPR1, active compounds read low 0.967 | S. cerevisiae deletion strains, locus YNL197C, strain WHI3, active compounds read low 1.04 | S. cerevisiae deletion strains, locus YNL209W, strain ssb2, active compounds read low 1.01 | S. cerevisiae deletion strains, locus YNL224C, strain SQS1, active compounds read low 0.999 | S. cerevisiae deletion strains, locus YNL233W, strain BNI4, active compounds read low 1.01 | S. cerevisiae deletion strains, locus YNL248C, strain rpa49, active compounds read low 0.987 | S. cerevisiae deletion strains, locus YNL250W, strain rad50, active compounds read low 0.946 | S. cerevisiae deletion strains, locus YNL271C, strain bni1, active compounds read low 0.967 | S. cerevisiae deletion strains, locus YNL298W, strain CLA4, active compounds read low 0.969 | S. cerevisiae deletion strains, locus YNL307C, strain MCK1, active compounds read low 0.975 | S. cerevisiae deletion strains, locus YNL322C, strain KRE1 (second series), active compounds read low 0.982 | S. cerevisiae deletion strains, locus YNR049C, strain mso1, active compounds read low 1 | S. cerevisiae deletion strains, locus YNR052C, strain pop2, active compounds read low 0.977 | S. cerevisiae deletion strains, locus YOL006C, strain TOP1, active compounds read low 1 | S. cerevisiae deletion strains, locus YOL012C, strain htz1 0.812 | S. cerevisiae deletion strains, locus YOL147C, strain pex11, active compounds read low 0.977 | S. cerevisiae deletion strains, locus YOR001W, strain rrp6, active compounds read low 1.01 | S. cerevisiae deletion strains, locus YOR061W, strain CKA2, active compounds read low 0.99 | S. cerevisiae deletion strains, locus YOR069W, strain VPS5, active compounds read low 0.986 | S. cerevisiae deletion strains, locus YOR070C, strain gyp1, active compounds read low 0.998 | S. cerevisiae deletion strains, locus YOR080W, strain dia2, active compounds read low 1.01 | S. cerevisiae deletion strains, locus YOR083W, strain WHI5 (second series), active compounds read low 1.03 | S. cerevisiae deletion strains, locus YOR083W, strain WHI5, active compounds read low 0.951 | S. cerevisiae deletion strains, locus YOR106W, strain vam3, active compounds read low 1.03 | S. cerevisiae deletion strains, locus YOR136W, strain idh2, active compounds read low 0.992 | S. cerevisiae deletion strains, locus YOR144C, strain elg1, active compounds read low 0.982 | S. cerevisiae deletion strains, locus YOR184W, strain ser1, active compounds read low 0.973 | S. cerevisiae deletion strains, locus YOR231W, strain MKK1, active compounds read low 1.07 | S. cerevisiae deletion strains, locus YOR265W, strain rbl2, active compounds read low 1 | S. cerevisiae deletion strains, locus YOR270C, strain vph1, active compounds read low 1.05 | S. cerevisiae deletion strains, locus YOR290C, strain snf2, active compounds read low 1 | S. cerevisiae deletion strains, locus YOR316C, strain cot1, active compounds read low 0.986 | S. cerevisiae deletion strains, locus YPL051W, strain arl3, active compounds read low 0.997 | S. cerevisiae deletion strains, locus YPL055C, strain LGE1, active compounds read low 1.01 | S. cerevisiae deletion strains, locus YPL078C, strain atp4, active compounds read low 1 | S. cerevisiae deletion strains, locus YPL106C, strain sse1, active compounds read low 0.962 | S. cerevisiae deletion strains, locus YPL240C, strain hsp82, active compounds read low 1 | S. cerevisiae deletion strains, locus YPL241C, strain CIN2, active compounds read low 0.985 | S. cerevisiae deletion strains, locus YPL256C, strain CLN2, active compounds read low 1.06 | S. cerevisiae deletion strains, locus YPR119W, strain clb2, active compounds read low 0.983 | S. cerevisiae deletion strains, locus YPR141C, strain kar3, active compounds read low 0.967 | S. cerevisiae deletion strains, locus YPR163C, strain tif3, active compounds read low 0.983 | S. cerevisiae deletion strains, locus YPR167C, strain met16, active compounds read low 0.986 | S. cerevisiae deletion strains, strain wtn01, active compounds read low 0.958 | S. cerevisiae strains, strain wild type, active compounds read low 0.999
